Screens from PubChem BioAssay.
Only some compounds are listed: those with a hit (about 10% of all), similar ones and a draw of the others.
3T3 cytotox: kills NIH 3T3 cells; Potency, µM (highest dose often 96.7 µM), without a hit: top-dose activity change, negative = cytotoxicity, hits mostly inhibitors; hit rate 4.3% among 94,000; NIH 3T3 viability, CellTiter-Glo ATP luminescence, 48-72 h; note: % is set by controls: 0 for no effect and ±100 for the full control effect; nearly all actives have a fitted effect of over 55% in size
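Viability of NIH 3T3 cells after 48 or 72 hr compound treatment at 37 °C was assessed by CellTiter-Glo, with luminescence imaged following a 10 min room-temperature step.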
HEK cytotox: cytotoxic compounds in HEK 293 cells; HEK 293 viability, ATP luminescence (CellTiter-Glo), 48-72 h; Potency, µM (titrated, usually from 115 µM), inactives show top-dose activity change, negative = cytotoxicity, hits mostly inhibitors; hit rate 6.6% among 94,000; AID 1345083; note: % is set by controls: 0 for no effect and ±100 for the full control effect; nearly all actives have a fitted effect of over 60% in size
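CellTiter-Glo luminescence (cellular ATP) was read after 48 or 72 hr of compound exposure at 37 degree Celsius. Cells were HEK 293 plated at 250 cells/well.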
NPR1 antag: blocks ANP-stimulated signaling of human Npr1 receptor. HEK293 hNpr1 GloSensor cGMP, ANP-stimulated luminescence. Potency, µM (doses to about 46.3 µM), without a hit: at the highest dose activity change, negative = inhibition, hits mostly inhibitors. hit rate 1.6% among 76,000. AID 1347048; calls by dose curve; note: % is set by controls: 0 for no effect and ±100 for the full control effect; nearly all actives have a fitted effect of over 60% in size
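Compound pre-incubated 30 min at room temperature on GloSensor-loaded HEK293 cells stably carrying hNpr1 and the pGS-40F cGMP biosensor. Stimulation uses hNppA at 0.1 nM final; luminescence is taken at baseline and 20 min post-agonist.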
FLuc inh-1: Photinus pyralis luciferase inhibition; P08659; purified P. pyralis luciferase, luminescence, biochemical; Potency, µM (doses to about 115 µM), hits mostly inhibitors; hit rate 2.5% among 76,000; AID 1347043; note: % is set by controls: 0 for no effect and ±100 for the full control effect; nearly all actives have a fitted effect of over 65% in size
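FLuc 10nM, D-luciferin 10uM, ATP 10uM, Mg acetate 10mM, Tris acetate pH 7.5, Tween/BSA; cpd qHTS; enzyme added last; CCD luminescence.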
GPT2 inh: inhibitors of human GPT2 alanine aminotransferase; hit rate 0.25% among 100,000; AID 1671188; Recombinant GPT2, coupled pyruvate oxidase/HRP Amplex Red fluorescence; Q8TD30; Potency, µM (doses to about 57.7 µM), inactives show top-dose activity change, negative = inhibition, actives largely listed as inhibitors; note: % is set by controls: 0 for no effect and ±100 for the full control effect; nearly all actives have a fitted effect of over 60% in size
Target sequence (Q8TD30 whole entry, looked up): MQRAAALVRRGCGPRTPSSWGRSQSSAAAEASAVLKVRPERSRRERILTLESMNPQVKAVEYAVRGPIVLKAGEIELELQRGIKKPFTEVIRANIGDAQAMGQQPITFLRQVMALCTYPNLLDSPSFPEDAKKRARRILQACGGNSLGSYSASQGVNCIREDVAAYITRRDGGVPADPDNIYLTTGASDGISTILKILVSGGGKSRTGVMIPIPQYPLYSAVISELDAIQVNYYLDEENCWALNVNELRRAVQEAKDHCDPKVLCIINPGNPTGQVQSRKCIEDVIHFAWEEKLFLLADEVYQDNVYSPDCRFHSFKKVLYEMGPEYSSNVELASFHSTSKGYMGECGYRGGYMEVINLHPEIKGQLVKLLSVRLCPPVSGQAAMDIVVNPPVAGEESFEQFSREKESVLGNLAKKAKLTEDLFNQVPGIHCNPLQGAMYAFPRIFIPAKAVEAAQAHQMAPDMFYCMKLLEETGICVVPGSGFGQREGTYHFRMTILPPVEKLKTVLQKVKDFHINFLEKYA
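Fluorescence of coupled pyruvate oxidase/HRP/Amplex Red system (50uM Amplex, 30 min, dark) reports pyruvate formed by GPT2. Enzyme reaction: 10ng/uL GPT2, 2mM L-alanine, 250uM a-KG, 30 min room temperature, pH 7.5; 50uM AOA control.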
FLuc SDR no ATP: firefly luciferase binding stabilization, ATP absent | shares compounds with FLuc inh-1 | Purified FLuc-C-HiBiT, Nano-Glo HiBiT luminescence, no ATP | Potency, µM (top dose mostly 32.7 µM), inactives show top-dose activation (signal gain), hits mostly activators | hit rate 7.8% among 1,300 | AID 1963318; note: nearly all actives have a fitted effect of over 55% in size
FLuc SDR ATP: binders stabilizing firefly luciferase, plus ATP | shares compounds with FLuc inh-1 | purified FLuc-C-HiBiT + ATP, HiBiT complementation luminescence | Potency, µM (highest dose often 32.7 µM), for the others: top-dose activation (gain of signal), actives largely listed as activators | hit rate 8.7% among 1,300 | AID 1963319;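 note: signal reports ligand binding via conformational change of the enzyme rather than luciferase catalysis; % of control where 0% means no effect; nearly all actives have a fitted effect of over 55% in size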
FLuc inh-2: inhibitors of firefly luciferase enzymatic activity | shares compounds with FLuc inh-1 | purified FLuc-C-HiBiT enzyme, luciferin luminescence | Potency, µM (series often up to 32.7 µM), inactives show at the top dose activity change, negative = inhibition, actives largely listed as inhibitors | hit rate 42% among 1,300; note: % is set by controls: 0 for no effect and ±100 for the full control effect; nearly all actives have a fitted effect of over 70% in size
Active calls of the source: *; i = inactive; ? = inconclusive; nt = no result shown; [ ] = dose if it differs, or a comment. Unless noted, calls come from the whole dose curve; as a rule, active = well fitted curve in the direction sought with a large enough effect; inconclusive = small, poorly fitted or top-dose-only effect, or another doubt; inactive = no such curve, though single readings can be large; an effect the other way counts as inactive or inconclusive. Potency is the fitted concentration of half-maximal effect.

SMILES	3T3 cytotox	HEK cytotox	NPR1 antag	FLuc inh-1	GPT2 inh	FLuc SDR no ATP	FLuc SDR ATP	FLuc inh-2
Cc1ccc(-n2ncc3c(N4CCCCCC4)ncnc32)cc1	nt	nt	nt	nt	nt	1.8µM*	0.88µM*	0.2µM*
O=C(NCc1ccco1)C1CCN(C(=O)c2ncn3c2COC(c2ccccc2)C3)CC1 (centres undefined)	0%	1%	-21%	5µM*	3%	15%	2.5µM*	2.5µM*
C=CCOc1cc(C)c2c(c1C)[C@H](O)C([C@H](C)C(=O)NCCOC)CC2 (some centres undefined)	0%[174 µM]	-6%[172 µM]	7%[70.6 µM]	i	4%[88.5 µM]	nt	nt	nt
Cc1ccc(-c2cc3c(=O)n(CCNC(=O)c4nccc5ccccc45)ccn3n2)c(C)c1	?	45µM*	-12%	3.5µM*	-1%	23%	16%	8.8µM*
O=C(O)c1ccc(CN2Cc3[nH]cnc3C[C@H]2c2nc(-c3ccc(F)cc3)no2)cc1	-21%[138 µM]	-22%[172 µM]	-1%[70.6 µM]	i	2%[88.5 µM]	nt	nt	nt
Cc1ccc(-c2cc3c(=O)n(CCNC(=O)Cc4cccc(F)c4)ccn3n2)c(C)c1	?	?	-27%	3.5µM*	i	?	?	5.6µM*
CC(C)(C)n1cc(-c2cc(C(=O)N3C[C@H]4CC[C@H]3C4)c3ccccc3n2)cn1	?	?	-10%	2.8µM*	0%[11.5 µM]	?	?	7µM*
COCCNc1cc2c(cn1)CN(Cc1ccccc1)CCN2	?	?	-3%[70.6 µM]	?	3%[88.5 µM]	nt	nt	nt
COC(=O)c1ccc2nc(C[C@@H]3C[C@@H](C(C)C)[C@H](CNC(=O)CCC(=O)O)C=C3C)[nH]c2c1	-9%	-13%	-2%	i	4%	nt	nt	nt
COC(=O)c1c(-c2cccs2)csc1NC(=O)c1ccc(Br)cc1	nt	nt	nt	nt	nt	5%	4%	11µM*
COc1cccc(-c2noc(Nc3ccc(OC)c(OC)c3)n2)c1	?	?	?	2µM*	-5%	?	19%	3.9µM*
CSc1ccc(C(=O)Nc2ccc(-c3nc4ccccc4s3)c(O)c2)cc1	nt	nt	nt	nt	nt	11%	11%	-2%
COC1CN(c2cccc(F)c2)C12CCN(C(=O)NC(C)(C)C)CC2 (centres undefined)	-18%	?	-1%	i	i	nt	nt	nt
OC[C@H]1CCN(Cc2ccc(-c3ccn[nH]3)o2)C[C@H]1O	-9%	5%	2%	i	-17%	nt	nt	nt
COc1ccc(OC)c(-c2nc3ccc(OC)cc3s2)c1	nt	nt	nt	nt	nt	21%	14%	?
O=c1oc(Cl)c(Cl)c2ccccc12	nt	nt	nt	nt	-14%	nt	nt	nt
O=C(c1nnc(CN2CCOCC2)n1-c1ccccc1)N1CCC[C@@H]1C(c1ccccc1)c1ccccc1	?	?	-2%	i	3%	nt	nt	nt
COc1ccc(Nc2nc(-c3ccccc3F)no2)cc1OC	?	?	?	2.2µM*	i	30%	?	3.5µM*
COCCOCC(=O)N1CCC(N2C[C@H](OC)[C@@H]2c2cccnc2)CC1	-17%	3%	nt	nt	i	nt	nt	nt
COC(=O)Nc1cc(-c2ccccn2)nn1-c1ccccc1	-17%[138 µM]	-23%[172 µM]	nt	nt	-25%[88.5 µM]	nt	nt	nt
COc1cccc(-c2noc(Nc3ccc4c(c3)OCO4)n2)c1	?	?	?	2µM*	i	29%	?	6.2µM*
Cc1nonc1COc1ccc(C(=O)Nc2cccc(-c3nc4ccccc4s3)c2)cc1	nt	nt	nt	nt	nt	9%	10%	?
O=C(c1ccccc1F)N1CCC(N2CCCC2=O)CC1	i	-1%	nt	nt	-2%	nt	nt	nt
CC1(c2ccccc2)N(Cc2cccnc2)C(=O)OC12CCN(C(=O)Cc1ccccc1)CC2 (centres undefined)	?	-8%	8%	i	-8%	nt	nt	nt
Cc1cccc(-c2nnc(SCCC(=O)O)o2)c1	nt	nt	nt	nt	nt	17%	?	5µM*
SMILES	3T3 cytotox	HEK cytotox	NPR1 antag	FLuc inh-1	GPT2 inh	FLuc SDR no ATP	FLuc SDR ATP	FLuc inh-2
CS(=O)(=O)N[C@@H]1[C@@H](NC(=O)c2cn3ccsc3n2)[C@H]2CCO[C@H]21	1%	2%	-1%	i	-6%	nt	nt	nt
Cc1noc(C)c1-c1cnc2n[nH]c(-c3ccccc3)c2n1	-27%[174 µM]	?	-14%[70.6 µM]	i	i	nt	nt	nt
COCCCNC(=O)C1CCCN1Cc1cccc(-c2cccc(OC)c2)c1 (centres undefined)	?	?	nt	nt	-3%	nt	nt	nt
CCOc1ccc(-c2cc(CCCC(=O)NCCc3ccc(OCC)c(OCC)c3)no2)cc1	nt	nt	nt	nt	nt	13%	?	3.5µM*
COc1ccc(-c2noc(Nc3ccc4c(c3)OCO4)n2)cc1	-22%	?	-22%	?	i	nt	nt	nt
COc1ccc(C(=O)Nc2cc(C)c(O)c(-c3nc4ccccc4s3)c2)cc1OC	nt	nt	nt	nt	nt	21%	13%	?
Cc1cc(Cl)ccc1-n1ncc2c(N3CCCCC3)ncnc21	nt	nt	nt	nt	nt	31%	?	4.4µM*
O=C(C1=NO[C@@H]2CN(Cc3ccsc3)C[C@H]12)N1CCOCC1	?	2%[172 µM]	5%[70.6 µM]	i	3%[88.5 µM]	nt	nt	nt
